About 83,000 compounds went through this panel and 20% of them were active in at least one assay; those are over-represented in the sample as a whole.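 Interpretation: 100, growth as untreated; towards 0, rising growth inhibition; 0, no net growth; 0 to -100, cell death. Compounds scoring below 10 were considered active.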 Activity calls are given as the source filed them.
Columns and labels:
Assay in all cases: NCI-60 one-dose screen, 48 h (100 = growth as untreated, 0 = no growth, -100 = all killed)
Details in all cases: 10 µM unless noted
EKVX NSCLC = tested on: EKVX NSCLC
SN12C renal = tested on: SN12C renal
UO-31 renal = tested on: UO-31 renal
TK-10 renal = tested on: TK-10 renal
ACHN renal = tested on: ACHN renal
A498 renal = tested on: A498 renal
CCRF-CEM leukemia = tested on: CCRF-CEM leukemia
MOLT-4 leukemia = tested on: MOLT-4 leukemia
CAKI-1 renal = tested on: CAKI-1 renal

Measured: growth

COc1ccc([C@@H]2[C@@H](Cl)C(=O)N2c2cc(OC)c(OC)c(OC)c2)cc1C
active: A498 renal -7.32% | CCRF-CEM leukemia 9.56% | MOLT-4 leukemia 8.89%
inactive: EKVX NSCLC 44.2% | SN12C renal 31.2% | UO-31 renal 38.8% | TK-10 renal 71.3% | ACHN renal 31.6%

COc1ccc(/C=C2\Cc3c(Br)cccc3C2=O)c(OC)c1
inactive: EKVX NSCLC 59.8% | UO-31 renal 78.3% | TK-10 renal 90.6% | ACHN renal 59.8% | CAKI-1 renal 79.4% | A498 renal 83.1% | CCRF-CEM leukemia 97.8% | MOLT-4 leukemia 94.1%

CCOC(=O)C1=C(C)NC(SCc2nnc(-c3ccc(Cl)cc3)o2)=NC1c1ccc(Cl)cc1 (stereo not drawn)
inactive: EKVX NSCLC 80.2% | UO-31 renal 48.7% | TK-10 renal 77.5% | ACHN renal 64.1% | A498 renal 80.7% | CCRF-CEM leukemia 39.7%
active: MOLT-4 leukemia 7.02%

CNC(=O)c1cc(Oc2ccc(NC(=O)c3nc(S(C)(=O)=O)sc3-c3ccc(F)cc3)cc2)ccn1
inactive: EKVX NSCLC 77.8% | SN12C renal 97.5% | UO-31 renal 87.5% | TK-10 renal 77% | ACHN renal 90.8% | A498 renal 99.6% | CCRF-CEM leukemia 85.9% | MOLT-4 leukemia 83.1%

Nc1nc2c(c3ncccc13)C(c1ccccc1)Cc1ncccc1-2 (stereo not drawn)
inactive: EKVX NSCLC 78.8% | UO-31 renal 61.1% | TK-10 renal 89.9% | ACHN renal 84.4% | CAKI-1 renal 77.2% | A498 renal 78.2% | CCRF-CEM leukemia 72.3% | MOLT-4 leukemia 65.8%

N#Cc1ccc(NC(=O)Nc2nc3ccc(OC(F)(F)F)cc3s2)cc1
active: EKVX NSCLC -6.94% | SN12C renal -4.65% | UO-31 renal -2.76% | ACHN renal -10.6% | CAKI-1 renal -15.5% | A498 renal -28.1% | CCRF-CEM leukemia 3.09% | MOLT-4 leukemia -13.9%

c1ccc(-c2[nH]c3ccccc3c2-c2ccccc2)cc1
inactive: EKVX NSCLC 77.1% | SN12C renal 91.8% | UO-31 renal 88.6% | TK-10 renal 107% | ACHN renal 93.2% | A498 renal 92.8% | CCRF-CEM leukemia 47.6% | MOLT-4 leukemia 66.2%

Cc1cc(O)c(C2=NN(c3ccc(S(N)(=O)=O)cc3)C(c3ccc(Cl)cc3)C2)c(C)c1Cl (stereo not drawn)
inactive: EKVX NSCLC 49.7% | SN12C renal 36.1% | UO-31 renal 66.6% | TK-10 renal 80% | ACHN renal 58.7% | A498 renal 87.2% | CCRF-CEM leukemia 11.6% | MOLT-4 leukemia 14.3%

O=C(CCc1nc2sc3c(c2c(=O)[nH]1)CCC3)NCc1cn(-c2ccccc2)nc1-c1ccccc1
inactive: EKVX NSCLC 92% | UO-31 renal 98.5% | TK-10 renal 89.4% | ACHN renal 81.1% | CAKI-1 renal 92.5% | A498 renal 66.4% | CCRF-CEM leukemia 61% | MOLT-4 leukemia 59.6%

Cc1cc(Cl)c2ccc(N(C)C)cc2n1
inactive: SN12C renal 98% | UO-31 renal 84.4% | TK-10 renal 109% | ACHN renal 97.6% | CAKI-1 renal 93% | A498 renal 92.6% | CCRF-CEM leukemia 95.9% | MOLT-4 leukemia 84.7%

COc1ccc(/C=C2\N=C(c3cccnc3)N(c3ccccc3)NC2=O)cc1
inactive: SN12C renal 105% | UO-31 renal 82.2% | TK-10 renal 101% | ACHN renal 115% | CAKI-1 renal 97.6% | A498 renal 71.8% | MOLT-4 leukemia 85.6%
active: CCRF-CEM leukemia -21.1%

O=C(/C=C/c1cn(-c2ccccc2)nc1-c1cccc(Nc2ccnc3cc(Cl)ccc23)c1)c1ccc2c(c1)OCO2
inactive: SN12C renal 117% | UO-31 renal 84.8% | TK-10 renal 123% | ACHN renal 105% | CAKI-1 renal 100% | A498 renal 92.3% | CCRF-CEM leukemia 17.2%

COc1cccc(Cn2c(-c3nonc3NC(C)=O)nc3ccccc32)c1
inactive: SN12C renal 48.4% | UO-31 renal 36% | TK-10 renal 26.6% | ACHN renal 42.8% | CAKI-1 renal 24% | CCRF-CEM leukemia 41% | MOLT-4 leukemia 38.7%
active: A498 renal -0.794%

NC(N)=N/N=C/c1ccccc1
inactive: SN12C renal 103% | UO-31 renal 88.3% | TK-10 renal 93.5% | ACHN renal 106% | CAKI-1 renal 86.9% | A498 renal 97.7% | CCRF-CEM leukemia 84.8% | MOLT-4 leukemia 95%

COc1cc(C2CC(c3cccc(Nc4ccnc5cc(Cl)ccc45)c3)=NN2c2ccccc2)cc(OC)c1OC (stereo not drawn)
active: CAKI-1 renal 8.35%
inactive: SN12C renal 68.1% | UO-31 renal 38% | TK-10 renal 75.4% | ACHN renal 45% | A498 renal 73.3% | CCRF-CEM leukemia 57.1% | MOLT-4 leukemia 74.4%

CCOC(=O)c1ccccc1SC(C[N+](=O)[O-])c1ccccc1 (stereo not drawn)
inactive: SN12C renal 93.4% | UO-31 renal 99.4% | TK-10 renal 92.9% | ACHN renal 88.7% | CAKI-1 renal 92.5% | A498 renal 87% | CCRF-CEM leukemia 65.5% | MOLT-4 leukemia 94.3%

Clc1ccc(Nc2ncnc3c2sc2ncccc23)cc1
inactive: SN12C renal 20.5% | TK-10 renal 59.3% | ACHN renal 14.7% | CAKI-1 renal 15.3% | A498 renal 18.7% | CCRF-CEM leukemia 21.2% | MOLT-4 leukemia 15%
active: UO-31 renal -13.8%

Cc1ccc(C2CC(c3cccs3)=NN2c2ccc(S(N)(=O)=O)cc2)s1 (stereo not drawn)
inactive: SN12C renal 98.3% | UO-31 renal 75.8% | TK-10 renal 94.8% | ACHN renal 91.9% | CAKI-1 renal 86.7% | A498 renal 89.9% | CCRF-CEM leukemia 80.6% | MOLT-4 leukemia 89.2%

Clc1ccc(Nc2ncnc3c2sc2ncccc23)c(Cl)c1
inactive: SN12C renal 20.4% | TK-10 renal 59.6% | CAKI-1 renal 15.1% | A498 renal 26.7% | CCRF-CEM leukemia 16.6%
active: UO-31 renal -11.7% | ACHN renal 9.32% | MOLT-4 leukemia 8.22%

COc1ccc(C2=Nn3c(nnc3-c3ccc(Cl)cc3N)SC2)cc1
inactive: SN12C renal 99% | UO-31 renal 83.4% | TK-10 renal 130% | ACHN renal 97% | CAKI-1 renal 92.9% | A498 renal 118% | CCRF-CEM leukemia 73.2% | MOLT-4 leukemia 101%

Cc1nc2ccc(Nc3nc(NCCN4CCOCC4)nc(Nc4ccc(F)cc4)n3)cc2n1Cc1ccccc1
inactive: SN12C renal 61.8% | UO-31 renal 37.3% | TK-10 renal 60.6% | ACHN renal 52.2% | CAKI-1 renal 55.6% | CCRF-CEM leukemia 29.5% | MOLT-4 leukemia 22.7%
active: A498 renal -13.9%

Cc1nc2ccc(Nc3nc(N4CCOCC4)nc(N4CCN(C)CC4)n3)cc2n1Cc1ccccc1
inactive: SN12C renal 113% | UO-31 renal 62.7% | TK-10 renal 87.2% | ACHN renal 94.7% | CAKI-1 renal 102% | A498 renal 40.6% | CCRF-CEM leukemia 79.9%

COc1cc(C2CC(c3ccc(Nc4ccnc5cc(Cl)ccc45)cc3)=NN2c2ccccc2)cc(OC)c1OC (stereo not drawn)
inactive: SN12C renal 76.3% | UO-31 renal 57.8% | TK-10 renal 89.8% | ACHN renal 77.1% | CAKI-1 renal 48.2% | A498 renal 61% | CCRF-CEM leukemia 47.5% | MOLT-4 leukemia 62.3%

COc1ccc(C2CC(c3cccc(Nc4ccnc5cc(Cl)ccc45)c3)=NN2c2ccccc2)cc1 (stereo not drawn)
inactive: SN12C renal 81.3% | UO-31 renal 77.4% | TK-10 renal 111% | ACHN renal 58.8% | CAKI-1 renal 19.9% | A498 renal 55.7% | CCRF-CEM leukemia 57.9% | MOLT-4 leukemia 64.3%

COC(=O)C(C)NC1=C(Cl)C(=O)C(NC(C)C(=O)OC)=C(Cl)C1=O (stereo not drawn)
inactive: SN12C renal 99.5% | UO-31 renal 89.8% | TK-10 renal 121% | ACHN renal 106% | CAKI-1 renal 103% | A498 renal 89.3% | CCRF-CEM leukemia 96% | MOLT-4 leukemia 93.5%

CC(C)(C)c1ccc(Cn2c(-c3nonc3N)nc3ccccc32)cc1
inactive: SN12C renal 73.6% | UO-31 renal 51.4% | TK-10 renal 81.9% | ACHN renal 77.3% | CAKI-1 renal 62.2% | A498 renal 80.1% | CCRF-CEM leukemia 46.7% | MOLT-4 leukemia 62.6%

Cc1ccc(S(=O)(=O)NC(CCC(=O)Nc2ccc(Cl)cc2)C(=O)Nc2ccc(Cl)cc2)cc1 (stereo not drawn)
inactive: SN12C renal 39.8% | UO-31 renal 38.2% | TK-10 renal 25.7% | ACHN renal 30% | CAKI-1 renal 41.9% | MOLT-4 leukemia 10.7%
active: A498 renal -0.58% | CCRF-CEM leukemia 4.45%

Reference: PubChem BioAssay (NCI)
